Compound activity from PubChem.
mHTT-CaM PPI inh: mutant huntingtin-calmodulin interaction inhibitors – biochemical, AlphaScreen, primary screen; P42858; AlphaScreen His-mHTT/GST-CaM binding, luminescence; inhibition, % at 15 µM; 190,000 tested, 3.6% active
Target sequence (P42858 whole entry, looked up, change not shown): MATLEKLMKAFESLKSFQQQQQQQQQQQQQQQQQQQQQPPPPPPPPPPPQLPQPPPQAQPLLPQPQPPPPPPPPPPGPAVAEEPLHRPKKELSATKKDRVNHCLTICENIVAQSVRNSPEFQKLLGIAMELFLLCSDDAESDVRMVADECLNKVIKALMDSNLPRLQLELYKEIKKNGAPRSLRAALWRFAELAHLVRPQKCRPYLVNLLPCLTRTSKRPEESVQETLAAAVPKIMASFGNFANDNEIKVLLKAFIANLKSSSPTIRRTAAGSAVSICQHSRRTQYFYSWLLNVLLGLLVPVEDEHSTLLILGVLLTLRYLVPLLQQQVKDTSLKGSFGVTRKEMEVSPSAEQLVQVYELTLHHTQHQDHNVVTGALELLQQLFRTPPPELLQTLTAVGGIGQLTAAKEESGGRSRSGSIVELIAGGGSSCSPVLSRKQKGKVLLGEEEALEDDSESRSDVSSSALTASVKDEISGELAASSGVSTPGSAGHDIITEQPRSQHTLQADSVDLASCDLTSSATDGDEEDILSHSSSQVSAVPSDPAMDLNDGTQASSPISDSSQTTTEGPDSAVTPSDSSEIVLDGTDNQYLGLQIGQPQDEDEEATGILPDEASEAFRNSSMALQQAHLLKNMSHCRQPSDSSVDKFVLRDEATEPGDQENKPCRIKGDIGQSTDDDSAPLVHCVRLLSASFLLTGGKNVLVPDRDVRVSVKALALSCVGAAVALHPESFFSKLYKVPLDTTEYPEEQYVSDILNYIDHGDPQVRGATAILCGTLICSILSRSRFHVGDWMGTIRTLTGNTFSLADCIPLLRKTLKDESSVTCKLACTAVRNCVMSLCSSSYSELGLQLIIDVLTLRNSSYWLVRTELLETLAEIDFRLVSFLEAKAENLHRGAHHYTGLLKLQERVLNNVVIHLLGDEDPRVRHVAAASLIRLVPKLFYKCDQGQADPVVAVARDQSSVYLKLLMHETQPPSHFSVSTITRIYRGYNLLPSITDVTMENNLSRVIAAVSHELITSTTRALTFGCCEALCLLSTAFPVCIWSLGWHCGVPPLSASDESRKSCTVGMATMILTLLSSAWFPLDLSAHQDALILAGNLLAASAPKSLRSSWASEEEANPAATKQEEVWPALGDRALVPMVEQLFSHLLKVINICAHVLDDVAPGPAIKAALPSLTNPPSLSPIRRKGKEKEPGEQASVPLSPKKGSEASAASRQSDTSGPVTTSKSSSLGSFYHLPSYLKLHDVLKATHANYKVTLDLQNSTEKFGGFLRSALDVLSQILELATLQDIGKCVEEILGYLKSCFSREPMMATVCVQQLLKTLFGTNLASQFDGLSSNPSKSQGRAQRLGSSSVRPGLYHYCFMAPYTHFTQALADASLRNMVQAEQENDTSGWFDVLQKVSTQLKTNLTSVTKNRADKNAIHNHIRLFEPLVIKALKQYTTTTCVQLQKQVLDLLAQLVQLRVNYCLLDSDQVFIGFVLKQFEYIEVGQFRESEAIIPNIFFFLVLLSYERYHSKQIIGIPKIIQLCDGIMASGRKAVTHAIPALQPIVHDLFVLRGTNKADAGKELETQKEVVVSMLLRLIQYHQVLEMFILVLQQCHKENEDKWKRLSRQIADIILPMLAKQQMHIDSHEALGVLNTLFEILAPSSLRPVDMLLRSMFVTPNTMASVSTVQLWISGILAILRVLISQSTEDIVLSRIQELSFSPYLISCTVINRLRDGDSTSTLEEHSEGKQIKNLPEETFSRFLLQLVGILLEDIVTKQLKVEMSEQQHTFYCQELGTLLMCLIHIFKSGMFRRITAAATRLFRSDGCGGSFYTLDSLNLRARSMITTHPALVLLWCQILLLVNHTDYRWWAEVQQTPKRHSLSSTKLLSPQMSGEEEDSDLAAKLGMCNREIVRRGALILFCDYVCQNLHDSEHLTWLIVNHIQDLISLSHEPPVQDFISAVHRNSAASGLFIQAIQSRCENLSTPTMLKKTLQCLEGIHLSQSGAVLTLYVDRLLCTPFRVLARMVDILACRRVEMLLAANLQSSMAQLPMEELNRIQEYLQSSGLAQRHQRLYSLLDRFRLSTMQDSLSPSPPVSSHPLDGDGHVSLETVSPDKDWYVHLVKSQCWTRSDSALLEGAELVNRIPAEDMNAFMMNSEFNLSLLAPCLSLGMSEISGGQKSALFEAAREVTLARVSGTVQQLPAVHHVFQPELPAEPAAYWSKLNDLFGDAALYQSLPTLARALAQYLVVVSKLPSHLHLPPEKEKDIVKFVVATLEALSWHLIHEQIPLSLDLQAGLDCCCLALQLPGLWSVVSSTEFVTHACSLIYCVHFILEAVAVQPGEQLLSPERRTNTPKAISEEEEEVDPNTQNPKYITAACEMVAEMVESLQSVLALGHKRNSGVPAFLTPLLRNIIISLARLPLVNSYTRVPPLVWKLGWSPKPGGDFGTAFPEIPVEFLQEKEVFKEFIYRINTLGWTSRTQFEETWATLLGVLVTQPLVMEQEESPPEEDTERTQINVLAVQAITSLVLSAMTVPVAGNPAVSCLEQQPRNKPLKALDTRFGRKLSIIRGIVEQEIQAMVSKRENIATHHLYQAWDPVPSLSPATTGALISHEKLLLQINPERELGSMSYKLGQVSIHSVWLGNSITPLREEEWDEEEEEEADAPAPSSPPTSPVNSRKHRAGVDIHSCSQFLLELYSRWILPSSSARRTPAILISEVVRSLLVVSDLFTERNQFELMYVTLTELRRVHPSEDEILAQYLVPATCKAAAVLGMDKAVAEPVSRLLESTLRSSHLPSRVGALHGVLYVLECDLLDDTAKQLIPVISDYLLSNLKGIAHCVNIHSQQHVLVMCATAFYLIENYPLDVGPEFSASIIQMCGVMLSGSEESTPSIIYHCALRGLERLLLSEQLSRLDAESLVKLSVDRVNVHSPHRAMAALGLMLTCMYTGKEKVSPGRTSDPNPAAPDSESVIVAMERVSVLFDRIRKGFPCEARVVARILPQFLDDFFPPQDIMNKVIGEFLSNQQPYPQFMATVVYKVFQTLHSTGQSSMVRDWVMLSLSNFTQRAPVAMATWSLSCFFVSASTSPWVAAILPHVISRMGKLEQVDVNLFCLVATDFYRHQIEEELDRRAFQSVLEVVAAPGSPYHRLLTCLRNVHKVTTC
Pf apPOL block: Pf-apPOL inhibitors, biochemical, fluorescence; 210,000 tested, 0.25% active; inhibition, % at 10 µM; Plasmodium falciparum apicoplast DNA polymerase (apPOL); Recombinant Pf-apPOL, molecular beacon fluorescence, 1.5 h
A number is an active result; n = inactive; x = not tested or not shown. Shown is part of a subset that was picked to be rich in hits. No stated cut-off is given here; in the data, active means inhibition above about 50%; inactive means the rest.

SMILES	mHTT-CaM PPI inh	Pf apPOL block
O=C1c2ccccc2C(=O)c2c(O)ccc(O)c21	n	n
Nc1nc2n(n1)C(c1cccs1)CC(c1ccc(Cl)cc1Cl)N2 (stereo not drawn)	78.5	n
CC(=O)Nc1ccc(O)c(C(=O)O)c1	x	n
COc1cccc(C2Nc3ccccc3NC3=C2C(=O)CC(c2ccccc2)C3)c1OC (stereo not drawn)	n	n
COC(=O)c1cc(Nc2ccccc2OC)c2cccc(OC)c2n1	n	n
COc1cccc(C2CC(c3ccccc3Cl)Nc3nc(N)nn32)c1 (stereo not drawn)	n	n
Cc1ccc2nc(NC(=O)CSc3ccc(-n4cccn4)nn3)sc2c1	n	n
c1ccc(N=C2C(Nc3ccccc3)=Nc3ccccc32)cc1	63	n
CCCOc1ccc(-c2[nH]ncc2Oc2ccccc2)c(O)c1	80	n
Cc1ccc(C)c(N2CCN(C(=O)c3ccc(-c4nccnc4N(C)C)cc3)CC2)c1	94.2	n
CS(=O)(=O)N(CC(=O)Nc1ccccc1C(N)=O)c1cccc(Cl)c1Cl	n	n
O=C(NCc1cccs1)C1CCCN(c2ccc(-n3cccn3)nn2)C1 (stereo not drawn)	56.8	n
Cn1c(N2CCC(C(=O)N3CCN(Cc4ccccc4)CC3)CC2)cc(=O)n(C)c1=O	n	n
COc1cccc(NC(=O)N2CCCc3ccccc32)c1	x	n
CC(=O)N1CCC2(CC1)N=C(c1cc(Cl)ccc1O)CC(c1ccc(C)cc1)N2 (stereo not drawn)	n	n
CS(=O)(=O)N(Cc1ccccc1Cl)c1ccc(C(=O)N2CCCCC2)cc1	n	n
COc1cc(/C=C2\C(=O)Nc3ccc(Br)cc32)cc(Cl)c1O	100.0	n
CCOC(=O)c1cc2nc3sccn3c2s1	x	n
COc1ccc(/C=C2\C=C(c3ccccc3)N(c3ccc(N(C)C)cc3)C2=O)cc1	n	n
COc1ccccc1CC(=O)N1CCCn2nc(-c3ccc(Cl)cc3)cc2C1	71	n
CSc1cccc(NC(=O)N2CCCC(C)(C(=O)NCc3ccc(C)cc3)C2)c1 (stereo not drawn)	n	n
O=C(NCCCN1CCOCC1)c1cc2nc(-c3ccco3)cc(C(F)(F)Cl)n2n1	n	n
C=C1CCN([C@@H](CC(C)C)C(=O)NCc2cc(OC)c(OC)c(OC)c2)S(=O)(=O)c2ccccc21	n	n
Cc1cc(Oc2ccc([N+](=O)[O-])cc2)nc(-n2nc(C)cc2C)n1	n	n
COCCN=C1Nc2ccccc2NC12CCCN(C(=O)c1ccccn1)C2 (stereo not drawn)	n	n
SMILES	mHTT-CaM PPI inh	Pf apPOL block
COc1ccc2c(c1)S/C(=C\C(=O)c1ccncc1)N2C	n	n
COc1cc(C2CC(=O)Nc3cc(C)c(C)cc32)cc(Br)c1OC (stereo not drawn)	98	n
COc1ccc(NC(=O)N2CCOc3ccccc32)cc1OC	n	n
COc1ccc(-c2ccc3nc(C(=O)NCc4cccnc4)cn3c2)cc1	59	n
O=C(Nc1ccc(-c2nc3ccccc3o2)cc1)C1CCC1	n	n
c1ccc(OCCC2CCNCC2)cc1	n	n
Cc1cccc(-n2nc3c(c2NC(=O)c2ccco2)CSC3)c1C	60.0	n
Clc1ccc(Cn2cnc3ccccc32)cc1Cl	51.8	n
Cc1ccc(CNC(=O)c2cc(-c3ccc(Br)s3)nc3ccccc23)o1	96	n
O=C(CN(Cc1ccccc1)S(=O)(=O)c1ccc(F)cc1)NCc1cccnc1	n	n
CC1=NN(c2ccccc2)C(=O)/C1=C/c1ccc(Cl)cc1	53	n
COc1cc(NC(=O)CSc2nnc(-c3ccco3)c(-c3ccco3)n2)cc(OC)c1	97.0	n
O=C(c1cccc(OCC2CCCN(C(=O)c3ccc(F)cc3)C2)c1)N1CCCCC1 (stereo not drawn)	n	n
Cc1sc2ccn(CC(C)C)c(=O)c2c1C(=O)N1CCCC(C)C1 (stereo not drawn)	n	n
Cc1ccc([C@H]2C[C@H](O)[C@@H](n3cc(C4CC4)nn3)CN2Cc2cccs2)cc1	100	n
O=C(NCCCN1CCOCC1)c1cc2nc(-c3cccs3)cc(C(F)(F)Cl)n2n1	n	n
Cc1cccc(C(=O)Nc2nnc3ccccn23)c1	n	n
Cc1c(Cl)cccc1NC(=O)CN1CCc2ccccc2C1C(=O)N1CCC(C)CC1 (stereo not drawn)	69	n
Cc1ccc(N(C)C(=O)C2CCCN(c3ncnc4c3nc3n4CCCCC3)C2)cc1C (stereo not drawn)	n	n
CCC(C(=O)NCc1ccccc1OC)c1ccccc1 (stereo not drawn)	n	n
CCOc1ccc(NC(=O)/C(C#N)=C/c2cc(C)n(-c3cccnc3)c2C)cc1	n	n
CCNC(=O)c1ccccc1-c1ccccc1C(=O)O	n	n
CS(=O)(=O)c1ccc(N2CC(c3nnc(NC(=O)c4cccs4)o3)CC2=O)cc1 (stereo not drawn)	53	n
CCN(c1ccc(C)c(C)c1)S(=O)(=O)c1ccc2c(c1)CC(C)N2C(C)=O (stereo not drawn)	70	n
O=C(Nc1ccc(Cl)c(Cl)c1)Nc1ccccc1O	n	n
SMILES	mHTT-CaM PPI inh	Pf apPOL block
Cc1cc(O)c2c(c1)OC(=Cc1ccccc1)C2=O	53	n
Cn1c(=O)[nH]c(=O)c2c1nc(N1CCOCC1)n2CC(O)COc1ccc(Cl)cc1Cl (stereo not drawn)	n	n
COc1ccc(C2CC(C(F)(F)F)n3nc(C(=O)Nc4cc(C)ccc4O)cc3N2)cc1 (stereo not drawn)	n	n
CC1=C(C(=O)Nc2cccc(C(F)(F)F)c2)C2(CCCCC2)OC1=O	n	n
OC(C#CC(O)(c1ccccc1)c1ccccc1)(c1ccccc1)c1ccccc1	x	n
O=C(CN1CCc2ccccc2C1C(=O)N1CCCCC1)NCc1cccc(Cl)c1 (stereo not drawn)	n	n
CC1(C)CC(=O)C2=C(C1)Nc1ccccc1NC2c1ccccc1 (stereo not drawn)	n	n
O=C(CCn1ccc(=O)[nH]c1=O)N1CCC(COCc2ccccc2)CC1	n	n
O=C1Nc2ccc(Br)cc2/C1=C/c1ccc(O)c(O)c1	96	n
COc1ccccc1Nc1cc(C(F)(F)F)nc2c(OC)ccc(OC)c12	69	n
CCc1ccc(C2C(C#N)=C(N)N(c3cc([N+](=O)[O-])ccc3C)C3=C2C(=O)CCC3)s1 (stereo not drawn)	n	n
CC(C)(C)C(=O)Oc1ccc(C=Cc2ccncc2)cc1	n	n
CCC1=NN(C(=O)c2cccc(Cl)c2)C(O)(c2ccc(Br)cc2)C1 (stereo not drawn)	89	n
Cc1cc(=O)n2[nH]cc(C(=O)NCc3ccccc3)c2n1	n	n
Cc1occc1C(=O)Nc1ccc([N+](=O)[O-])cc1	n	n
O=C(c1ccc2c(c1)OCO2)N1CCn2cnnc2C1	n	n
O=C(Cc1nc(-c2cnccn2)n[nH]1)NCc1ccccc1	n	n
O=C(c1csc(-c2ccncc2)n1)N1CCN(c2cccc(C(F)(F)F)c2)CC1	63	n
O=C(Nc1ccccc1F)c1cccc(Cl)c1	n	n
Cc1ccc(C)c(C(=O)C=CC=Cc2ccccc2)c1	n	n
Cc1nc(Nc2ccccn2)sc1C(=O)N1CCc2ccccc2C1	n	n
COc1ccc(-c2c3c(=O)n(C)c(=O)n(C)c3cn2-c2ccccc2OC)cc1	n	78
CC(CCc1ccccc1)NC(=O)CC1CCN(C(=O)C2CCCCC2)CC1 (stereo not drawn)	56.5	n
Oc1ccc(-c2csc(-c3ccccc3)n2)cc1O	n	n
Cc1ccc(C2=NN3C(C2)c2ccccc2OC3c2ccccc2)o1 (stereo not drawn)	n	n
CCNc1cc(N2CCC(CCC(=O)N3CCCC3)CC2)ncn1	n	n
Nc1ccccc1C(=O)NNC(=O)c1ccc(Cl)cc1	x	n
CC(C)CC(C(=O)Nc1nc2ccccc2s1)N1C(=O)c2ccccc2C1=O (stereo not drawn)	99.0	n
Cc1cc(NCCCCO)n2c(nc3ccccc32)c1C#N	n	n
COc1ccc(OCC(=O)N2CCc3c(c(C(=O)NCc4ccccc4)nn3C)C2)cc1	n	n
